Assay: HepG2 liver cancer cell viability effects, profiling panel, resazurin fluorescence, 24 h, PK04 Diversity Set (AID 1172); also: test concentration not given here
Conditions: higher = more signal

SMILES | z-score
CCCC[C@H]1OB(O)C[C@H]2C1=C(COc1ccccc1)C[C@H]1C(=O)C=CC(=O)[C@H]12 | -0.149
COCCOC(=O)N1C(=O)[C@@]2(c3ccccc31)[C@H](C(=O)N1CCN(c3ncccn3)CC1)[C@H]1C(=O)O[C@H](c3ccccc3)[C@H](c3ccccc3)N1[C@@H]2c1ccccc1OCCO | -0.482
COC(=O)[C@@]1(Cc2ccccc2)[C@H]2c3cc(C(=O)N(C)C)n(CCO)c3C[C@H]2CN1C(=O)c1ccccc1 | -0.546
[N-]=[N+]=Nc1ccccc1[C@@H]1OC(c2ccc(OCCCO)cc2)=N[C@]1(Cc1ccccc1)C(=O)NCCN1CCOCC1 | -0.158
COc1cc(C(O)C2C=CC3C(=O)N(c4ccccc4)C(=O)C3N2Nc2ccccc2)cc(OC)c1OC (stereo not drawn) | -0.945
C=CCC(OC(C)=O)[C@@H]1[C@@H](N(Cc2ccc(-c3ccccc3)cc2)C(=O)c2cccc3ccccc23)c2cc(OCCCO)ccc2N1C(=O)Cc1ccc(OC)cc1 (stereo partly drawn) | -0.533
Cc1ccc(N2C(=O)c3ccccc3[C@](C)(C(=O)NCCCN(C)C)[C@@H]2c2ccc(CO)cc2)nc1 | 0.218
CCOC(=O)C[C@H]1[C@H](OC(=O)Cc2ccc3c(c2)OCO3)[C@@H](NC(=O)Cc2ccc(OC)cc2)c2cc(OCCCO)ccc2N1C(=O)Cc1ccc(OC)cc1 | -0.354
O=C1N(CCS(=O)(=O)c2ccccc2)c2ccccc2C[C@]12N=C(c1ccc(OCCCO)cc1)O[C@@H]2c1ccccc1 | -0.285
C=CCOC(=O)[C@@H]1[C@H]2C(=O)O[C@H](c3ccccc3)[C@H](c3ccccc3)N2[C@H](c2ccc(OCCOC(=O)[C@H]3C[C@H]4C(=O)N5CCC[C@H]5C(=O)N4[C@H]3c3cccc(OCCO)c3)cc2)[C@@]12C(=O)Nc1ccc(I)cc12 | 0.0829
COc1ccc([Si](C)(C)[C@H]2[C@H](CC(=O)N3Cc4ccccc4C[C@H]3CO)O[C@@]3(C(=O)N(c4ccccc4)c4ccccc43)[C@@H]2C)cc1 | 0.635
CCN(CC)c1ccc(N2CC=CC34O[C@@H]5C=CCCOC(=O)C5[C@H]3C(=O)N(C(C)CO)[C@@H]4C2=O)cc1 (stereo partly drawn) | 0.452
COCCOC(=O)N1C(=O)[C@@]2(c3cc(C#CC4(O)CCCCCC4)ccc31)[C@H](c1ccc(O)cc1)N1[C@H](c3ccccc3)[C@H](c3ccccc3)OC(=O)[C@H]1[C@@H]2C(=O)N1CCCCCCC1 | 0.0323
COC(=O)[C@@]1(Cc2ccc(F)cc2)[C@H]2c3cc(C(=O)N(C)C)n(C)c3C[C@H]2CN1C(=O)c1ccccc1 | -0.476
O=C(NC1CC1)[C@@H]1c2ccccc2C(=O)N(Cc2cc(C(F)(F)F)cc(C(F)(F)F)c2)[C@H]1c1ccc(CO)cc1 | -0.0465
COc1ccc(C(O)C2C=CC3C(=O)NC(=O)C3N2Nc2ccc(Cl)cc2Cl)c2ccccc12 (stereo not drawn) | -2.19
O=C(NCCN1CCOCC1)[C@@H]1c2ccccc2C(=O)N(Cc2ccccc2C(F)(F)F)[C@H]1c1ccc(CO)cc1 | 0.846
CN(C)CCCCNC(=O)[C@H]1C[C@H]2C(=O)N3CCC[C@H]3C(=O)N2[C@H]1c1cccc(OCCO)c1 | -0.0329
COc1ccc(CCNC(=O)[C@@H]2c3ccccc3C(=O)N(Cc3ccccc3OC)[C@H]2c2ccc(CO)cc2)cc1 | 0.851
CC(C)OC(=O)CC(=O)CC(O)c1cccc([N+](=O)[O-])c1 (stereo not drawn) | -0.476
CCOC(=O)C[C@H]1[C@H](OC(=O)c2cc3ccccc3oc2=O)[C@@H](NC(=O)CC(C)C)c2cc(OCCCO)ccc2N1C(=O)Cc1ccc(OC)cc1 | -0.74
CC1=C([C@H](O)CCc2ccccc2)[C@H](CO)n2c(=O)n(-c3ccccc3)c(=O)n2C1 | 0.331
CC(C)(C)N1CC=CC23O[C@@H]4C=CCCOC(=O)C4[C@H]2C(=O)N(CCCCCCO)[C@@H]3C1=O (stereo partly drawn) | 0.0735
CCCCCC1=C2CNC(CC(C)C)(C(=O)OC)C=C2C(C)C1=O (stereo not drawn) | -0.97
O=C1C=C(c2ccccc2)C(=O)C2=C1CC([C@H]1Oc3ccccc3S(=O)(=O)N3CCC[C@@H]13)=CC2 | 0.203
O=C1C[C@@](C(=O)O)(c2ccc([N+](=O)[O-])cc2)[C@@H](c2ccc(CO)cc2)N1C1CCCCC1 | -0.562
CO[C@H]1O[C@H](CO)[C@@H](OC(=O)Nc2ccccc2-c2ccccc2)[C@H](OC(=O)Nc2ccccc2)[C@H]1OC(=O)Nc1ccccc1 | -1.68
O=C1c2ccccc2[C@@]2(Cc3ccccc3N(Cc3ccccc3)C2=O)[C@H](c2ccc(CO)cc2)N1Cc1ccccc1Cl | 0.645

From PubChem BioAssay
